Results as given in PubChem BioAssay (NCATS).
Records with an inconclusive call do not appear. Calls come from the whole dose curve; as a rule, active = well fitted inhibition curve with a large enough effect; inconclusive = small, poorly fitted or top-dose-only effect; inactive = no such curve, though single readings can be large or run the other way.

test: Primary qHTS for small molecule stabilizers of the endoplasmic reticulum resident proteome: Secreted ER Calcium Modulated Protein (SERCaMP) assay (AID 1508630); conditions: SH-SY5Y GLuc-SERCaMP (Gaussia luciferase released on ER calcium loss) secretion, thapsigargin, luminescence; series mostly up to 38.4 µM; activity change, negative = inhibition: at the top concentration
Procedure, shortened: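 The SH-SY5Y reporter protocol was run at 3 concentrations up to 38.3 uM (primary) or 11 concentrations (follow-up): 16 h compound, 100 nM thapsigargin for 4 h, then extracellular luciferase luminescence.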
% is set by controls: 0 for no effect and ±100 for the full control effect.

Activity change, negative = inhibition, inactive:
COc1ccc(Oc2ncc3nc(C)c(=O)n(CCc4ccccc4)c3n2)cc1 -2.99%
CN(C)c1ccc(-c2nc(NC3CCNCC3)c3ccccc3n2)cc1 53.2%
O=c1cnc2cnc(Oc3ccccc3)nc2n1C[C@H]1CCCO1 -5.12%
COc1cccc(Cn2c(=O)c(C)nc3cnc(N4CCOCC4)nc32)c1 -4.89%
N#Cc1cccc(NC(=O)N2CCCC3(CCN(C(=O)c4cc(C(F)(F)F)cc(C(F)(F)F)c4)CC3)C2)c1 -24.6%
O=S(=O)(c1ccccc1)N1CCC2(CC1)CN(Cc1ccccc1)C2 -19.6%
O=C(c1ccncc1)N1CCC2(CCCN(Cc3ccccc3)C2)CC1 25.2%
CNc1nc(-c2ccc(N(C)C)cc2)nc2ccccc12 18.3%
O=c1c(-c2ccc(F)c(F)c2)nc2cncnc2n1Cc1ccccc1 -25.2%
COc1ncc2nc(CCc3ccccc3)c(=O)n(Cc3cccs3)c2n1 -26.9%
O=C(Nc1ccccc1)N1CC2(CCN(C(=O)c3cc(C(F)(F)F)cc(C(F)(F)F)c3)CC2)C1 12.4%
COc1ccccc1CN1CCC2(CCNCC2)CC1 54.7%
O=c1c(-c2ccccc2)nc2cncnc2n1Cc1ccc(F)cc1 -20.6%
O=C(c1cc(C(F)(F)F)cc(C(F)(F)F)c1)N1CCC2(CCCN(Cc3ccncc3)C2)CC1 -23.7%
Cn1c(=O)c(-c2cccs2)nc2cnc(Oc3ccccc3)nc21 -14.4%
Cc1cnc(CNc2nc(-c3ccc4c(c3)OCO4)nc3ccccc23)cn1 6.52%
COc1cccc(Cn2c(=O)cnc3cnc(N4CCOCC4)nc32)c1 25.5%
O=C(c1ccco1)N1CCC2(CCCN(Cc3ccccc3)C2)CC1 -10.9%
COc1ccc(Oc2ncc3ncc(=O)n(Cc4cccc(OC)c4)c3n2)cc1 36%
COc1ccc(Oc2ncc3ncc(=O)n(CCC#N)c3n2)cc1 13.6%
O=C(Oc1ccccc1)N1CCC2(CCCN(c3ccc(-c4ccccc4)cc3)C2)CC1 62.7%
COCCn1c(=O)c(C)nc2cnc(OCc3ccccc3)nc21 -12.1%
COc1cccc(Cn2c(=O)c(C)nc3cnc(Oc4ccccc4)nc32)c1 -26.8%
CC(=O)N1CCC[C@@]2(CCN(c3ccccc3)C2)C1 4.81%
